Sampled rows, rich in hits. Any-hit rate of the full collection: about 3%.
SNCA expr inhib: reduces expression of the alpha-synuclein gene | HEK-293 SNCA-luciferase knock-in, luminescence, 24 h | Potency, µM (highest dose often 57.2 µM), actives largely listed as inhibitors | 140,000 compounds, 0.17% hits; also: nearly all actives have a fitted effect of over 45% in size
IP6K1 inh: IP6K1 kinase inhibition. activity change, % (series mostly up to about 58 µM). Q92551. 140,000 compounds, 0.81% hits. AID 1645851. IP6K1 kinase, ADP-Glo luminescence, 2 h; stronger effect = lower value; in the data active = activity change below about -25%
Target sequence (Q92551 whole entry, looked up): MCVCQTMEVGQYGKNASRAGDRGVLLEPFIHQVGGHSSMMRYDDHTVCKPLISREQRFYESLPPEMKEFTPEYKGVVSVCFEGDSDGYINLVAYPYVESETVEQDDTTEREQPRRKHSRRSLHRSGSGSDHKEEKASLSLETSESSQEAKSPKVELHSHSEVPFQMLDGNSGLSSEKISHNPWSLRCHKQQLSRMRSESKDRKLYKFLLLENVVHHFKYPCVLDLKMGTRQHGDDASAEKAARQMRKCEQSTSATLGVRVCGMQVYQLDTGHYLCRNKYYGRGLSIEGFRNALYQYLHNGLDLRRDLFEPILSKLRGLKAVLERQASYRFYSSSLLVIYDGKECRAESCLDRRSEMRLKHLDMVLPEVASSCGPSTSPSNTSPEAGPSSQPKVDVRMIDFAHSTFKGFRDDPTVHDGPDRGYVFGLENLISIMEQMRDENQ
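ADP-Glo luminescence measures ADP made by human IP6K1 during a 2 h RT reaction with ATP/IP6 (mix at 1.3 mM/130 uM); top library doses 57.5 and 19.1 uM final.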
KDM5B inh: blocks human KDM5B histone demethylase activity; KDM5B demethylase, FDH-coupled NADH fluorescence (FDH is formaldehyde dehydrogenase); Potency, µM (highest dose often 57.7 µM), most hits filed as inhibitors; 220,000 compounds, 2.6% hits; also: nearly all actives have a fitted effect of over 70% in size
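KDM5BΔAP (200 nM final) in 50 mM HEPES pH 7.5, 0.01% Tween-20 was preincubated 10 min at RT with compound over a concentration range. Substrate mix (H3K4me3 12.5 µM, α-KG 25 µM, Fe²⁺, ascorbate, NAD⁺, FDH) was added, and NADH fluorescence change over 30 min gave dose-response curves.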
HEK293 viab: reduces viability of HEK-293 SNCA reporter cells; 150,000 compounds, 0.12% hits; Potency, µM (top dose mostly 57.1 µM), actives largely listed as cytotoxic; HEK-293-SNCA-luc viability, GF-AFC fluorescence, 24 h; also: nearly all actives have a fitted effect of over 30% in size
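HEK-293-SNCA-luc cells (1500/well) plated 24 h, then exposed 24 h to a dilution series; GF-AFC added 30 min at 37C, fluorescence 405/540 nm; normalised to medium-only and DMSO wells, Hill fit.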
IP6K1 inh cnf: confirmation of human IP6K1 inhibitors; shares compounds with IP6K1 inh; recombinant IP6K1 kinase, ADP-Glo luminescence, 2 h; Potency, µM (doses to about 49 µM), hits mostly inhibitors; 1,200 compounds, 13% hits; AID 1645852; also: nearly all actives have a fitted effect of over 65% in size
Of the large screens only hits and unclear results are named; the others gave an inactive call (follow-up assays come after a bar, where shown). Unless noted, calls follow the shape of the dose curve; as a rule, active = well fitted curve in the direction sought with a large enough effect; inconclusive = small, poorly fitted or top-dose-only effect, or another doubt; inactive = no such curve, though single readings can be large; an effect the other way counts as inactive or inconclusive.

COc1cccc(NC(=O)CSc2nnc3scc(-c4ccc(Cl)cc4)n23)c1	IP6K1 inh -37 | IP6K1 inh cnf inactive
CCC1=C(C(=O)OC)C(c2cccc(C)c2)N2C(CC(=O)N3CCCCC3C)=CSC2=N1 (stereo not drawn)	KDM5B inh inconclusive
Cn1cnnc1SCC(=O)Nc1cc(C(=O)O)cc(C(=O)O)c1	SNCA expr inhib inconclusive, IP6K1 inh -30 | IP6K1 inh cnf inactive
Cc1ccc(OCCCCn2cnc3ccccc32)cc1	IP6K1 inh -33, KDM5B inh inconclusive | IP6K1 inh cnf inconclusive
NC(=O)Cc1c[nH]c2ncc(-c3ccc(Cl)cc3)cc12	IP6K1 inh -43, KDM5B inh 20µM | IP6K1 inh cnf inconclusive
CCN1c2cc(C(=O)Nc3ccc(OC(F)(F)F)cc3)ccc2C(=O)N2CCCCCC21 (stereo not drawn)	SNCA expr inhib inconclusive, KDM5B inh inconclusive
Cc1cn2nc(C(=O)NCCc3ccccc3)cc2c(N2CCCC2)n1	none
COCCNC(=O)c1cn2ccnc(-c3ccc(C)cc3)c2n1	none
CCN(CC)c1cc(CCC(=O)NCc2ccccc2C)ccn1	KDM5B inh inconclusive
Cc1nn2c(c1-c1ccccc1C(C)C)N(C(=O)c1cc3ccccc3n1C)CCC2	SNCA expr inhib inconclusive, HEK293 viab 35µM
CC1(CNCc2ccccc2)COc2ccc(C(=O)NCc3ccncc3)cc2N1 (stereo not drawn)	KDM5B inh inconclusive
Nc1ccc(N=Nc2ccccc2)c(N)n1	IP6K1 inh -37 (no result: KDM5B inh) | IP6K1 inh cnf inconclusive
Cc1ccc(S(=O)(=O)c2cnc(SCC(=O)Nc3ccc4c(c3)OCCO4)[nH]c2=O)cc1C	IP6K1 inh -25 | IP6K1 inh cnf inconclusive
O=C(O)COCC(=O)N[C@H]1CCN2C(=O)c3cc(-c4ccccc4F)ccc3NC(=O)[C@H]12	none
CCN(C(=O)CCC(=O)N1CCc2nc3cc(-c4ccc(OC)cc4)[nH]n3c(=O)c2C1)c1ccccc1	SNCA expr inhib inconclusive, KDM5B inh 7.08µM
CCc1cccc(CC)c1N(COC)C(=O)Cn1c(C)nc2ccccc21	SNCA expr inhib inconclusive, IP6K1 inh -33, KDM5B inh inconclusive | IP6K1 inh cnf inactive
CCc1noc(-c2cccn3c(CNC(=O)c4ccc(Cl)cc4)nnc23)n1	KDM5B inh inconclusive
N#Cc1ccccc1-c1cc2c(ccn2Cc2ccncc2)c(N2CCOCC2)n1	KDM5B inh inconclusive
CCCCNC(=O)c1cc(Sc2ccc(OCC)cc2)nc2ccccc12	IP6K1 inh -26 | IP6K1 inh cnf inactive
CC(NC(=O)c1cccc(C#N)c1)C(=O)N1CCN(c2ccccn2)CC1 (stereo not drawn)	KDM5B inh 25µM
O=C1/C(=C/c2ccsc2)CCc2ccccc21	none (no result: SNCA expr inhib, IP6K1 inh, HEK293 viab)
O=C(Cn1c(=O)oc2cc(Cl)ccc21)Nc1cccc(C(F)(F)F)c1	SNCA expr inhib inconclusive, IP6K1 inh -28 | IP6K1 inh cnf inactive
NC(=O)Cc1c[nH]c2ncc(-c3ccc(F)c(Cl)c3)cc12	IP6K1 inh -36, KDM5B inh 40µM | IP6K1 inh cnf inconclusive
O=C(/C=C/c1cccc(O)c1)c1cccs1	none (no result: SNCA expr inhib, IP6K1 inh, HEK293 viab)
Cc1ccc(S(=O)(=O)N2CCN(Cc3ccccc3Cl)CC2)cc1	IP6K1 inh -56, KDM5B inh inconclusive | IP6K1 inh cnf inactive
Cc1ccccc1-c1cc(C(=O)NCc2cnn(C)c2)c2c(c1)N(C)CCO2	SNCA expr inhib inconclusive, IP6K1 inh -25, KDM5B inh 32µM | IP6K1 inh cnf inconclusive
Cc1cccn2c(=O)c(C(=O)NCCc3ccc(Cl)cc3)cnc12	KDM5B inh inconclusive
Cc1noc(-c2ccc(OC(F)(F)F)cc2)c1C(=O)NCCC(c1ccccc1)c1ccccc1	KDM5B inh inconclusive
Cn1nc(C(=O)OCC(=O)NC(C)(C)C)c2ccccc2c1=O	none (no result: SNCA expr inhib, IP6K1 inh, HEK293 viab)
COc1ccccc1-c1cc(C(=O)NCc2cccnc2)nc2c1cnn2C	KDM5B inh inconclusive
COc1ccccc1CC(=O)N1CC[C@@H](NC(=O)c2cnccn2)[C@H](O)C1	IP6K1 inh -31, KDM5B inh inconclusive | IP6K1 inh cnf inactive
COc1ccc2oc(=O)cc(CN3CCN(c4ccc(F)cc4)CC3)c2c1	IP6K1 inh -25 | IP6K1 inh cnf inactive
OC[C@@H]1CN(Cc2ccco2)C[C@H]1c1ccncc1	none
CCN1CCN(Cc2ccc(NC(=O)c3ccc(C)c(/C=C/c4cnc5[nH]ccc5c4OC)c3)cc2C(F)(F)F)CC1	IP6K1 inh -39, HEK293 viab 24µM (no result: SNCA expr inhib, KDM5B inh) | IP6K1 inh cnf 4.6µM
O=C(NCCn1ccn2nc(-c3ccc(F)cc3)cc2c1=O)c1ccc(F)cc1	KDM5B inh inconclusive
Cc1ccsc1CN1CC(Oc2ccc(-c3noc(C4CCOCC4)n3)cc2)C1	none (no result: KDM5B inh)
Cc1noc(C)c1-c1ccc2c(n1)CN(Cc1ccc(C(F)(F)F)cc1)C(=O)CO2	none
O=C(Nc1cccc(C(F)(F)F)c1)Nc1cccs1	IP6K1 inh -33, KDM5B inh inconclusive | IP6K1 inh cnf inconclusive
CC(C)OC(=O)CCNC(=O)c1ccc(Cl)cc1Cl	none (no result: SNCA expr inhib, IP6K1 inh, HEK293 viab)
Cc1cccc(C)c1NC(=O)COc1ccc(S(=O)(=O)N2CCCC2)cc1C(N)=O	none (no result: SNCA expr inhib, IP6K1 inh, HEK293 viab)
CC1CN(c2ccc(Cl)cc2)C(=O)CN1C(=O)CCn1cccc1 (stereo not drawn)	IP6K1 inh -33, KDM5B inh inconclusive | IP6K1 inh cnf inactive
O=Cc1ccc(-c2cc(C(F)(F)F)ccc2Cl)o1	none (no result: SNCA expr inhib, IP6K1 inh, HEK293 viab)
COc1cncc(-c2cc(C(=O)NCc3cccnc3)c3c(c2)N(C)CCO3)c1	SNCA expr inhib inconclusive, IP6K1 inh -28 | IP6K1 inh cnf inconclusive
CCc1ccc(S(=O)(=O)c2cnc(SCC(=O)Nc3ccc(OC)cc3OC)[nH]c2=O)cc1	IP6K1 inh -28, KDM5B inh inconclusive | IP6K1 inh cnf inconclusive
N#CCC(C1CCCC1)n1cc(-c2ncnc3[nH]ccc23)cn1 (stereo not drawn)	none (no result: SNCA expr inhib, KDM5B inh) | IP6K1 inh cnf inactive
CN(C)C(=O)c1ccc2c(c1)NC(C)(CCCCc1ccccc1)CO2 (stereo not drawn)	SNCA expr inhib inconclusive
CNCCN1C(=O)CC[C@H]2CN(C(=O)c3ccc(Cl)cn3)CC[C@H]21	none
O=C(COc1ccccc1)NCc1nnc2ccc(-c3ccc(Cl)cc3)nn12	KDM5B inh inconclusive
C[C@@H]1CCN(C(=O)CC#N)C[C@@H]1N(C)c1ncnc2[nH]ccc12	none (no result: SNCA expr inhib, IP6K1 inh, KDM5B inh, HEK293 viab) | IP6K1 inh cnf inactive
O=c1c(O)c(-c2ccc(O)c(O)c2)oc2cc(O)cc(O)c12	IP6K1 inh -55 (no result: KDM5B inh) | IP6K1 inh cnf 0.46µM
O=C(Cc1[nH]nc2ccccc12)N[C@H](c1ccc2c(c1)CCO2)C1CC(O)C1 (stereo partly drawn)	IP6K1 inh -36 | IP6K1 inh cnf inactive
Cc1ccc(NCC(O)Cn2c3ccccc3n3c(=O)cc(C)c(C#N)c23)cc1 (stereo not drawn)	none (no result: SNCA expr inhib, IP6K1 inh, HEK293 viab)
O=C(O)CCc1ccc(-c2ccccc2)n1-c1ccc(C(=O)O)cc1	IP6K1 inh -27, KDM5B inh inconclusive | IP6K1 inh cnf inactive

From PubChem
